Screening results (PubChem)
Sampled rows, rich in hits. Any-hit rate of the full collection: about 3.5%.
Sm TGR block: S. mansoni TGR enzyme inhibition. AID 485364. 360,000 tested, 3% active. Potency, µM (highest dose often 114 µM), most hits filed as inhibitors. Q962Y6. purified TGR, DTNB reduction, TNB absorbance 405 nm; further: nearly all actives have a fitted effect of over 60% in size
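First, TGR (20 nM dispensed) and NADPH were mixed with compound. Second, a 15 min room-temperature incubation followed. Third, further NADPH and then DTNB were added to start the reaction. Finally, TNB absorbance was monitored kinetically.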
LmPK inhibitor: blocks Leishmania mexicana pyruvate kinase activity. AID 1721. Q27686. purified LmPK, Kinase-Glo ATP luminescence, 1 h. Potency, µM (top dose mostly 57.5 µM), hits mostly inhibitors. 290,000 tested, 0.37% active
Target sequence (Q27686 whole entry, looked up): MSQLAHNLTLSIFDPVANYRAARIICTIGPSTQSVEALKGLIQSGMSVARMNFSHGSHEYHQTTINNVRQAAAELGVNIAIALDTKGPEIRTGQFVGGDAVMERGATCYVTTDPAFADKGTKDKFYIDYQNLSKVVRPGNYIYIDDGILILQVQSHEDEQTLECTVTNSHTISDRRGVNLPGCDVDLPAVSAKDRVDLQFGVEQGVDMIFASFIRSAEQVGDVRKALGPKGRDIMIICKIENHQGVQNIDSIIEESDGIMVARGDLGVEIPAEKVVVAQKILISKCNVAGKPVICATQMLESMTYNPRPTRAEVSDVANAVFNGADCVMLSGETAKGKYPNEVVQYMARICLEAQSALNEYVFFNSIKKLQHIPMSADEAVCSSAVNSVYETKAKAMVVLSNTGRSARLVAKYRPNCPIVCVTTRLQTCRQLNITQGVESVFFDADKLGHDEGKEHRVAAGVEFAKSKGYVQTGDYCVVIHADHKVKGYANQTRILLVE
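0.1 nM LmPK, 0.5 mM PEP, 0.1 mM ADP; 50 mM imidazole pH 7.2, 7 mM MgCl2, 50 mM KCl; 1 h RT. Kinase-Glo luminescence readout, normalized to no-enzyme (full inhibition) and uninhibited wells.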
NS1 function inh: influenza NS1 inhibition. AID 2326. 270,000 tested, 0.4% active. Potency, µM (series often up to 46.1 µM); calls by dose curve; further: actives are rising curves; nearly all actives have a fitted effect of over 50% in size
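In this qHTS, NS1 from influenza A is expressed in budding yeast, where it slows growth. Cells are switched from glucose to 2% galactose medium (pH 6.0, -URA), treated with compound, and growth recovery is read at OD600.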
Tb PYK inh: inhibitors of Trypanosoma brucei pyruvate kinase | Q57TT1 | TbPYK enzyme, Kinase-Glo Plus ATP luminescence, 45 min | Potency, µM (doses to about 76.8 µM), most hits filed as inhibitors | 410,000 tested, 0.12% active | AID 624173; further: nearly all actives have a fitted effect of over 50% in size
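Assay buffer: 50 mM TEA pH 7.2, 100 mM KCl, 10 mM MgCl2, 0.05% BSA, 0.01% Tween-20. Pyruvate kinase from T. brucei plus substrate met compound, then ADP (130 uM final). Luminescence was read post 45 min RT.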
RE007 growth inh: less growth of the S. pombe RE007 Vpr strain; 360,000 tested, 0.21% active; S. pombe RE007 Vpr strain, BacTiter-Glo ATP luminescence, 24 h; Potency, µM (titrated, usually from 92.2 µM), most hits filed as inhibitors; active means well fitted falling curve with a large enough effect; inconclusive means small, poorly fitted or top-dose-only effect; inactive means no such curve, though single readings can be large or run the other way; further: nearly all actives have a fitted effect of over 50% in size
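Fission yeast RE007 carrying one integrated HIV-1 vpr copy, seeded at OD 0.01 in PMG+AL medium with 23 nL pinned compound. Grown 24 h at 30 degrees; viability read by BacTiter-Glo luminescence after 5 min.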
Giardia FBPA inh-1: Giardia lamblia aldolase inhibition | A8B2U2 | purified Giardia FBPA | Potency, µM (titrated, usually from 59.6 µM), hits mostly inhibitors | 290,000 tested, 0.71% active | AID 2451; further: nearly all actives have a fitted effect of over 55% in size
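40 nM FBPA preincubated 10 min at RT with compound (up to 57.5 uM final), then substrate plus GAPDH/TPI/NAD/arsenate coupling and diaphorase/resazurin added. Fluorescence read after 20 min at RT, 525/598 nm.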
Giardia growth: blocks growth of Giardia lamblia trophozoites. shares compounds with Giardia FBPA inh-1. 1,500 tested, 5% active. Giardia lamblia trophozoite growth inhibition. Potency, µM (titrated, usually from 57.5 µM), hits mostly inhibitors;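 further: trophozoites exposed to compound for 48 h at 37 °C; nearly all actives have a fitted effect of over 70% in size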
Mammal cell tox: mammalian cytotoxicity of Giardia aldolase inhibitor hits; mammalian cell viability counter-screen, qHTS; 1,500 tested, 4% active; AID 2786; shares compounds with Giardia FBPA inh-1; Potency, µM (top dose mostly 57.5 µM), most hits filed as inhibitors;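 further: Chinese hamster ovary cells used as mammalian cytotoxicity surrogate; viability measured as cellular ATP by luminescence; compound exposure lasted 48 h before reading; nearly all actives have a fitted effect of over 60% in size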
Giardia FBPA inh-2: confirmation of Giardia fructose-bisphosphate aldolase inhibitors. 1,500 tested, 5% active. Potency, µM (highest dose often 57.5 µM), most hits filed as inhibitors. shares compounds with Giardia FBPA inh-1. AID 2787. purified Giardia aldolase enzyme activity, qHTS; further: nearly all actives have a fitted effect of over 45% in size
Rabbit FBPA inh: blocks rabbit muscle aldolase in Giardia aldolase selectivity test | AID 2794 | 1,500 tested, 4% active | Potency, µM (titrated, usually from 57.5 µM), hits mostly inhibitors | Rabbit muscle FBPA enzyme inhibition, selectivity counter-screen | shares compounds with Giardia FBPA inh-1; further: nearly all actives have a fitted effect of over 60% in size
GAPDH counter: GAPDH inhibition flagged for Giardia aldolase hits. shares compounds with Giardia FBPA inh-1. GAPDH coupling enzyme counterscreen, biochemical, qHTS. Potency, µM (series often up to 57.5 µM), actives largely listed as inhibitors. 1,500 tested, 6% active. AID 2795; further: nearly all actives have a fitted effect of over 55% in size
Large screens that a line does not name were inactive (follow-up assays come after a bar, where shown); [ ] = remark or other dose. Unless noted, the call rests on the fitted dose curve; in most records, active means well fitted curve in the direction sought with a large enough effect; inconclusive means small, poorly fitted or top-dose-only effect, or another doubt; inactive means no such curve, though single readings can be large; an effect the other way counts as inactive or inconclusive.

CCn1cc(C(=O)NCc2ccc(C)cc2)c(=O)c2cc(S(=O)(=O)N3CCCCCC3)ccc21	none (no result: LmPK inhibitor, NS1 function inh, RE007 growth inh, Giardia FBPA inh-1)
O=C(O)CSc1nnc(NC(=O)CN2CCOCC2)s1	Giardia FBPA inh-1 5.01µM | Giardia growth inactive | Mammal cell tox inactive | Giardia FBPA inh-2 inactive | Rabbit FBPA inh inactive | GAPDH counter inactive
Cc1nc(NC(=S)NC(=O)c2ccco2)sc1C(=O)N(C)C	Giardia FBPA inh-1 10µM | Giardia growth inactive | Mammal cell tox inactive | Giardia FBPA inh-2 inactive | Rabbit FBPA inh inactive | GAPDH counter inactive
Cc1ccc(NC(=O)c2sc3nc(-c4ccc(F)cc4)cn3c2C)c(C)c1	none (no result: LmPK inhibitor, NS1 function inh, RE007 growth inh, Giardia FBPA inh-1)
Clc1cccc(CSc2nnc(-c3cccnc3)n2Cc2ccco2)c1	Sm TGR block inconclusive
CN(Cc1ccc(F)cc1)S(=O)(=O)c1nnc(NC(=O)c2ccc(F)cc2)s1	none (no result: LmPK inhibitor, NS1 function inh, RE007 growth inh, Giardia FBPA inh-1)
COc1cc(/C=C/C(=O)c2c(O)cc(C)oc2=O)cc(OC)c1O	Sm TGR block 100µM, Giardia FBPA inh-1 16µM | Giardia growth inactive[10.4 µM] | Mammal cell tox inactive | Giardia FBPA inh-2 inconclusive | Rabbit FBPA inh inconclusive | GAPDH counter inconclusive
Nc1nnnn1CC(=O)N/N=C/c1ccccn1	Giardia FBPA inh-1 17.7µM | Giardia growth inactive | Mammal cell tox inactive | Giardia FBPA inh-2 inactive | Rabbit FBPA inh inactive | GAPDH counter inactive
CCN1CCN(c2cc(C)c3cc(NC(=O)/C=C/c4cccc(Cl)c4)ccc3n2)CC1	none (no result: LmPK inhibitor, NS1 function inh, RE007 growth inh, Giardia FBPA inh-1)
Cc1ccc(Cl)cc1N1CCN(C(=O)c2ccc(CS(=O)(=O)c3ccc(Br)cc3)o2)CC1	none (no result: LmPK inhibitor, NS1 function inh, RE007 growth inh, Giardia FBPA inh-1)
Cc1cccc(C(=O)NC(=S)NNC(=O)c2ccccc2Cl)c1	Giardia FBPA inh-1 inconclusive | Giardia growth inactive | Mammal cell tox inactive | Giardia FBPA inh-2 inactive | Rabbit FBPA inh inactive | GAPDH counter inactive
CS(=O)(=O)c1ccc2nc(NC(=O)CN3CCOCC3)sc2c1	Giardia FBPA inh-1 4.47µM | Giardia growth inconclusive | Mammal cell tox inactive | Giardia FBPA inh-2 inactive | Rabbit FBPA inh inactive | GAPDH counter inactive
Cn1c(=O)c(C(=O)Nc2ncccc2O)c(O)c2ccccc21	RE007 growth inh inconclusive, Giardia FBPA inh-1 8.89µM | Giardia growth inactive[10.4 µM] | Mammal cell tox inactive | Giardia FBPA inh-2 inconclusive | Rabbit FBPA inh inconclusive | GAPDH counter inactive
COc1cc(OC)cc(C(=O)Nc2ccc3c(c2)N(C2CCCC2)C(=O)c2ccccc2S3)c1	none (no result: LmPK inhibitor, NS1 function inh, RE007 growth inh, Giardia FBPA inh-1)
Cc1ccc(-c2nc(S(=O)(=O)c3ccc(C)cc3)c(N3CCN(c4ccccc4)CC3)o2)cc1	none (no result: LmPK inhibitor, NS1 function inh, RE007 growth inh, Giardia FBPA inh-1)
C=CCNC(=S)NNC(=O)c1ccc(C)c(Cl)c1	none (no result: Sm TGR block)
CCc1cc(-c2n[nH]c(=S)n2N)n(C)n1	Giardia FBPA inh-1 10µM | Giardia growth inconclusive | Mammal cell tox inactive | Giardia FBPA inh-2 inactive | Rabbit FBPA inh inactive | GAPDH counter inactive
CC1=C(C#N)c2nc(N)c(C#N)c(C)c2/C1=C\c1ccc(OCC(=O)O)c(Cl)c1	Sm TGR block inconclusive, Giardia FBPA inh-1 19.9µM | Giardia growth inconclusive | Mammal cell tox inactive | Giardia FBPA inh-2 inactive | Rabbit FBPA inh inactive | GAPDH counter inactive
Cc1cccc(C(=O)Nc2nnc(-c3cccnc3)o2)c1	Giardia FBPA inh-1 15.8µM (no result: NS1 function inh) | Giardia growth inconclusive | Mammal cell tox inconclusive | Giardia FBPA inh-2 inactive | Rabbit FBPA inh inactive | GAPDH counter inactive
Cc1ccc2nc(-c3ccc(NC(=O)COc4ccc(Br)cc4Br)cc3)sc2c1	none (no result: LmPK inhibitor, NS1 function inh, RE007 growth inh, Giardia FBPA inh-1)
COc1cc2c(cc1OC)CN(C(=O)CN1CCN(S(=O)(=O)c3ccccc3Br)CC1)CC2	Giardia FBPA inh-1 16µM | Giardia growth inactive | Mammal cell tox inactive | Giardia FBPA inh-2 inactive | Rabbit FBPA inh inactive | GAPDH counter inactive
O=C(O)CC(Sc1n[nH]c(=S)s1)C(=O)O (stereo not drawn)	Tb PYK inh inconclusive, Giardia FBPA inh-1 4.5µM | Giardia growth inactive | Mammal cell tox inconclusive | Giardia FBPA inh-2 inconclusive | Rabbit FBPA inh inconclusive | GAPDH counter inconclusive
CN1CCc2c(sc(/N=C/c3c[nH]c4ccccc34)c2C#N)C1	Giardia FBPA inh-1 17.7µM | Giardia growth inactive[10.4 µM] | Mammal cell tox inactive | Giardia FBPA inh-2 inactive | Rabbit FBPA inh inactive | GAPDH counter inconclusive
Cn1cnc([N+](=O)[O-])c1Sc1ncccc1N	Sm TGR block inconclusive, Giardia FBPA inh-1 17.7µM | Giardia growth inactive | Mammal cell tox inactive | Giardia FBPA inh-2 inactive | Rabbit FBPA inh inactive | GAPDH counter inactive
CCCCc1nnc(NC(=O)CSCc2cc(=O)n3cc(C)sc3n2)s1	Giardia FBPA inh-1 4µM | Giardia growth inactive | Mammal cell tox inconclusive | Giardia FBPA inh-2 inconclusive | Rabbit FBPA inh inactive | GAPDH counter inactive
Cc1ccc(CSc2ccc(-c3ccco3)nn2)cc1	Sm TGR block inconclusive
CC(C)c1ccc(NC(=O)CN2C(=O)COc3ccc(S(=O)(=O)N4CCCCCC4)cc32)cc1	none (no result: LmPK inhibitor, NS1 function inh, RE007 growth inh, Giardia FBPA inh-1)
